Bioassay records from PubChem BioAssay.
Shown are actives, neighbours in structure and some others; about 4.1% of the full set was active somewhere.
Peg3 prom inh: Peg3 promoter-driven luciferase inhibitors, primary screen, cell-based, HeLa, luciferase luminescence; HeLa PEG-Prom luciferase reporter, overnight; inhibition, % at 20 µM; 1.7% of 360,000 active;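 active means inhibition of at least 50% at 20 µM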
LMP1 NFkB inh: EBV LMP1-driven NF-kappaB luciferase reporter inhibitors, primary screen, cell-based, luminescence, single point. LMP1-induced NF-kappaB luciferase reporter cells. inhibition, % at 12.5 µM. 0.69% of 350,000 active; in the data active means inhibition above about 41%; inconclusive means no clear call, values can overlap the other calls;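 further: 0% = neutral control wells and 100% = reference inhibitor control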
TROY signal inh: inhibitors of TROY-driven NF-kB signaling, primary screen, Q293 LMP1-TROYcd cells, NF-kB luciferase, uHTS | Q293 LMP1-TROYcd NF-kB luciferase reporter, 4 h | inhibition, % at 10 µM | 0.98% of 360,000 active;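 active means compounds whose plate-normalised and pattern-corrected inhibition of the luciferase reporter signal at the single screening dose is 50% or more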
Shn3 inh set2: reduction of Shn3 3'UTR firefly luciferase signal, primary screen, Schnurri-3 inhibitor project, cell-based, Clone20 osteoblasts, set 2. Clone20 osteoblast Shn3 3'UTR firefly luciferase, 24 h. inhibition, % at 12.5 µM. 0.52% of 360,000 active;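 active means mean inhibition of at least 75% with every replicate also reaching 75%; inconclusive means mean inhibition at least 75% but some replicate below; inactive means mean inhibition below 75%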;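 further: 0% = median of neutral control wells and 100% = pilot-screen positive control compound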
TRPM1 prom inh: inhibitors of MITF-dependent TRPM1 promoter reporter, primary screen, cell-based, SK-MEL-5, single point, luciferase; inhibition, % at 12.5 µM; SK-MEL-5 TRPM1 promoter luciferase, 24 h; AID 488899, 2010; 0.83% of 330,000 active;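 active means mean inhibition across replicates of 60% or more, whatever share of single replicates reaches that level; inconclusive means some that reach 60%, reason not given; inactive means mean inhibition across replicates below 60%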
TWEAK-Fn14 inh: inhibitors of TWEAK-Fn14 signaling, primary screen, luciferase reporter cells, uHTS; 2% of 360,000 active; TWEAK-stimulated Fn14 reporter cells, luciferase luminescence, 8 h; AID 1159606, 2016; inhibition, % at 10 µM; in the data active means inhibition above about 50%
Starred values were filed as active, the others as inactive; ? = inconclusive; . = not tested or not shown; ! = a repeat was not active.

SMILES | Peg3 prom inh | LMP1 NFkB inh | TROY signal inh | Shn3 inh set2 | TRPM1 prom inh | TWEAK-Fn14 inh
O=C1NCCOC(=O)[C@@H](Cc2ccc(F)cc2)CC/C=C/C[C@@H]1CC(=O)N(CCO)Cc1ccccc1 | -14 | 3 | 4 | 91* | -2 | 6
COc1cc(/C=N/NC(=O)c2ccc(N)cc2)ccc1OC(=O)c1cccc(C)c1 | -30 | 30 | 53* | 1 | -12 | 4
CC(C)CCN(C(=O)c1ccncc1)c1c(N)n(Cc2ccccc2)c(=O)[nH]c1=O | 19 | 0 | -5 | -21 | 4 | 15
CCC1(C(=O)NC(=Nc2ccccc2)Nc2ccccc2)CCOC1=O (centres undefined) | -2 | 6 | -1 | -4 | -4 | -2
FC(F)(F)c1ccccc1CNCc1ccc2c(c1)OCO2 | -3 | 5 | -6 | 9 | 3 | 2
COc1ccc(CN2CCC[C@]3(N[C@H](c4ccc(C)cc4)[C@@H]4C(=O)N(C)C(=O)[C@@H]43)C2=O)cc1 | -21 | -1 | -3 | -17 | . | -1
O=C(NCc1ccccc1)c1cc(C2CCCCN2S(=O)(=O)c2cccc3cccnc23)on1 (centres undefined) | -4 | . | 5 | -6 | . | 25
Cc1ccc(C)c(N2CCN(CCCNC(=O)Cn3cccc3C(=O)c3ccccc3C)CC2)c1 | 107* | -1 | -2 | 27 | 57 | 19
COc1cccc(CN2CCN(C(=O)c3ccco3)CC2)c1 | 17 | 10 | 2 | -7 | 3 | 0
CC(Oc1ccc2ccc(=O)oc2c1)C(=O)NCCN1CCOCC1 (centres undefined) | -10 | -2 | -39 | -4 | -9 | -3
O=C(Nc1cc([N+](=O)[O-])ccc1Cl)C(Sc1ccccc1)c1ccccc1 (centres undefined) | 28 | -10 | -6 | 9 | 4 | -9
O=C(O)c1ccc(-n2cccc2/C=C2/NC(=O)N(c3ccccc3)C2=O)cc1 | -4 | -3 | 68* | -7 | -6 | -18
Cc1nc(NC(=O)c2ccco2)sc1C(=O)O | 42 | 0 | 36 | -53 | 19 | 59*
O=C(CSCc1cccc(Br)c1)N=Nc1c(O)[nH]c2ccccc12 | 9 | -16 | 7 | 3 | 13 | -15
O=C(CCCn1c(=O)c2cccn2c2cccnc21)N1CCN(c2ccccc2F)CC1 | 14 | 6 | 11 | -2 | 0 | -21
O=C(COc1ccccc1[N+](=O)[O-])Nc1ccc(N2CCN(C(=O)c3cccs3)CC2)cc1 | 104* | 7 | 76* | 36 | 48 | 72*
Cc1ccc(-c2csc(N3CCC[C@@H]3C(=O)NCCn3c(-c4ccncc4)nc4ccccc43)n2)cc1 | 46 | -15 | -24 | 3 | 29 | 1
Cc1ccc(C(=O)Nc2nnc(SCC(=O)N3CCCc4ccccc43)s2)cc1 | 0 | 51* | 15 | -11 | 32 | 55*
CN1CCN(C(=O)CCN2C(=O)/C(=C/c3ccccc3Cl)SC2=S)CC1 | 59* | -5 | 18 | -60 | -3 | 23
CCCOC(=O)c1ccc(NC(=O)/C=C/c2cccs2)cc1 | -193 | -3 | 56* | -33 | -44 | 32
CCc1ccc(NS(=O)(=O)c2ccc(C)c(C(=O)N3CCOCC3)c2)cc1 | 9 | 2 | -19 | 12 | -8 | 5
COc1ccc(-n2nc(C(=O)NCC(=O)NCCCN3CC(C)CC(C)C3)c3ccccc3c2=O)cc1Cl (centres undefined) | 2 | -4 | -1 | -2 | -18 | 17
Nc1nc(CSCc2ccccc2)nc(N2CCOCC2)n1 | -140 | -7 | . | -36 | -20 | 61*
Cc1ccc(NC(=O)c2cnn(-c3ccccc3)c2C)cc1 | -179 | 2 | 1 | -26 | -4 | 64*
CCC(C)[C@H]1COCCS(=O)(=O)N1Cc1ccc(Cl)cc1Cl (some centres undefined) | 15 | 1 | 8 | -7 | 4 | 1
SMILES | Peg3 prom inh | LMP1 NFkB inh | TROY signal inh | Shn3 inh set2 | TRPM1 prom inh | TWEAK-Fn14 inh
COc1ccc(NC(=O)CSc2nc3c(sc4ccccc43)c(=O)n2CCCN2CCCC2)cc1 | 69* | 2 | -42 | -5 | 83* | -19
CCCN(CCC)c1ncnc2nc[nH]c12 | 6 | 48* | 50* | 7 | . | 63*
Oc1ccc(Nc2ncnc3scc(-c4ccccc4)c23)cc1 | 15 | 12 | 33 | -14 | 13 | 63*
O=[N+]([O-])/C=C\c1ccc(N2CCCC2)c(F)c1 | 101* | 11 | -1 | 48 | 94* | 13
CC1CCCC(NC(=O)CN2C(=O)NC(c3ccccc3)(c3ccccc3)C2=O)C1C (centres undefined) | 7 | -12 | 14 | -5 | -18 | 15
CCCCN1CC(COCc2ccccc2)Oc2cc(Br)ccc2S1(=O)=O (centres undefined) | 1 | -12 | -20 | 13 | -8 | -15
COc1ccc(/C=C/c2cc(C(=O)O)c3ccccc3n2)cc1 | 30 | 80* | -6 | 51 | 46 | 77*
CC(C)(C)c1cc(=O)[nH]c(SCc2ccccc2Cl)n1 | 7 | 5 | 54* | 6 | 8 | -5
O=C(NN=Cc1cccc2ccccc12)C(=O)NN=Cc1cccc2ccccc12 | 51* | -26 | -3 | 19 | 0 | -18
N=c1c(-c2nc3ccccc3[nH]2)cc(C(=O)c2ccco2)nn1-c1ccccc1 | 29 | 2 | -35 | -1 | 15 | -55
CN(C)c1nc(Nc2ccccc2)nc(N(C)C)n1 | 1 | -3 | -43 | 0 | 8 | -11
Cc1ccc(C(=O)NC(=S)Nc2ccccc2C(F)(F)F)cc1 | -92 | -10 | -34 | -5 | 0 | 5
CN(C)C(=O)/C(C#N)=C\c1cc(Br)c(Sc2ccc(Cl)cc2)o1 | 78* | 18 | 31 | -3 | 16 | 88*
COC(=O)c1c(NC(=O)C2CC=CCC2C(=O)O)sc2c1CCCCC2 (centres undefined) | 7 | -2 | 2 | -15 | 8 | 96*
COc1ccc(OC)c(NC(=O)COC(=O)COc2ccc(Nc3ccccc3)cc2)c1 | 2 | 70* | 10 | 5 | -3 | 33
Cc1cccc(-c2ccc3ncnc(NCc4cccnc4)c3c2)c1 | 5 | -9 | 3 | 23 | 12 | 13
CCc1ccc(NC(=O)c2ccc3c(c2)CCN3S(C)(=O)=O)cc1 | -87 | -10 | -38 | -12 | . | -13
Cc1cccnc1NC(=O)c1cccc(S(=O)(=O)NCc2ccccc2)c1 | 13 | -6 | -2 | -29 | -3 | 0
